Source: the supplement of paper PMC11417369
± gives the standard deviation of the averaged measurements. Over roughly 25,000 sequences, “ln(normalized median fluorescence intensity)” has its median near 7.9; the highest 2% begin near 11. The list comes from a sample in which the highest values are over-represented; it also holds similar and randomly drawn sequences.

system: PfAP2-I AP2 domain 3 (GST-tagged); assay: gcPBM binding intensity (ln(normalized median fluorescence intensity)); higher = stronger DNA binding
How it was run: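 For binding intensity, the highest Masliner-normalised natural-log median intensity across replicate spots of either probe orientation was taken. Protein bound to the array was stained with Alexa488 anti-GST antibody and scanned at 488 nm. The protein, GST-tagged P. falciparum DNA-binding domains from E. coli at about 25 μg on average, had been applied for 1 h to an Agilent 4 × 180k array of primer-extended double-stranded 36-bp intergenic genomic probes and negative controls.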

Compared with “GTGTAGTAAAATCGATGTACGTACAAATCAATTATT [XGTACX_site7662]”, AAAAACAAACTGTGCATGCACCAAAAAAAAAAAAAA is higher in “gcPBM binding intensity (ln)” value: 8.06 ± 0.39 for the first, 10.4 ± 0.35 for the second.

Going from “ATATATATATATATTACACACTTTTTCTTTTTTTTT [CACACA_site2780]” to “CAGGTGCACTATATTACACACGCTTCTTTTTTTTTA [CACACA_site2069]”, the “gcPBM binding intensity (ln)” value rises from 9.41 ± 0.35 to 11.7 ± 0.59.

“TTTTTCATTTAGCTTTTACACACTATATATTATTGA [CACACA_site7888]” and “TACAATCTAAAATACACACGCACACCGAAAAAAAAA [CACACA_site3520]” are within error of each other in “gcPBM binding intensity (ln)” value: 7.94 ± 0.86 for the first, 8.13 ± 0.37 for the second.

“TTTTTTTTTTTAAATACATGCATGTCCTATTTAAAT [TGCATGCA_site494]” and “TATATCTATTTCAAATGTACTTATATGATTCTTATA [XGTACX_site6277]” are within error of each other in “gcPBM binding intensity (ln)” value: 7.92 ± 0.89 for the first, 7.67 ± 0.2 for the second.

Compared with “AATATATTGCACCATTGGACCTGAATAATTCTTCCA [CACACA_negctrl_site1071]”, “AATATAATATATTGCACACAAAAAGTGAATTATTCT [CACACA_site1684]” is lower in “gcPBM binding intensity (ln)” value: 11.8 ± 0.81 for the first, 10.2 ± 0.4 for the second.

Going from “TAATATATGTATTGCACACCTATAACCATTATTTCT [CACACA_site1498]” to “AAGGGTTATAAAAATTGTACTTTTTTTATTTTTTTT [XGTACX_site1313]”, the “gcPBM binding intensity (ln)” value falls from 10.2 ± 0.38 to 7.72 ± 0.56.

Compared with “CACTTTAATTTATGCACACATATGGAACAACAGCCA [CACACA_site994]”, “ATATACACTTAATTTTTTATAAAAAAAAATTTATAT [CACACA_negctrl_site498]” is lower in “gcPBM binding intensity (ln)” value: 10.2 ± 0.38 for the first, 7.66 ± 0.43 for the second.

First: TTTTTTTAATAGTGTGCACACAATATACAGAAAAAA [CACACA_site8399]
Second: CATATAAATATTTGTGCACACAATTATTAATAATTA [CACACA_site3884]
The “gcPBM binding intensity (ln)” value of the first is lower: 10.1 ± 0.11 for the first, 11.3 ± 0.23 for the second.

“TTTTTTTTTTTTTTTGTGCACAATATAATTTTTAAT [GTGCAC_site9747]” and “TATTATAATATATTTGTGCACATAATATCTCCGCTA [GTGCAC_site9799]” are the same in “gcPBM binding intensity (ln)” value: 10.9 ± 0.52 for the first, 10.91 ± 0.049 for the second.

First: TTATAATATTAATGTGCACACAATTAAAATATTATA [CACACA_site2046]
Second: AAATATTTATAGGTTTGTACTTATAAATAAAAAAAA [XGTACX_site7360]
The “gcPBM binding intensity (ln)” value of the first is higher: 10.6 ± 0.26 for the first, 7.83 ± 0.41 for the second.

Going from “TTTTAAACAAAAATTTGTACACAATAATTAAATATA [XGTACX_site6755]” to “ATATAAATATATTGCACACACAATTATTATTATTAT [CACACA_site7147]”, the “gcPBM binding intensity (ln)” value rises from 7.79 ± 0.32 to 10.1 ± 0.45.

Compared with “TATATTCTTTATAGGTGTACTTAATAAATAAAAAAT [XGTACX_site5378]”, ATATATATCTTTTGTGTGCACATATATATAATATAT is higher in “gcPBM binding intensity (ln)” value: 8.11 ± 0.23 for the first, 9.79 ± 0.22 for the second.

Going from “TATTATAATATATTTGTGCACATAATACCTCCGCTA [GTGCAC_site9570]” to ATATATATAATATAGGTGCACTACTTATTTAAAAAA, the “gcPBM binding intensity (ln)” value rises from 10.7 ± 0.18 to 11.6 ± 0.2.

“ATAAATATTATTTTACGTACATATTTATGAAGTATT [XGTACX_site8746]” and “ATTGTTCTATGATTTGTACACACTTTTTTTTAAAAT [CACACA_site2825]” are within error of each other in “gcPBM binding intensity (ln)” value: 7.92 ± 0.29 for the first, 8.43 ± 0.46 for the second.

“TTACATACATACAAGTGTACGCATATATTAATATTA [XGTACX_site4006]” and “ATTATTTGTTTAATGAGTACGAAGACAAATTTTACC [XGTACX_site5223]” are within error of each other in “gcPBM binding intensity (ln)” value: 8 ± 0.26 for the first, 8.12 ± 0.49 for the second.

“TTTATAAAAAGCATAACACACACATGTCAATATATA [CACACA_site8286]” and “TGAATCAATTGTTGCTGTACATAAGGTATACAATAA [XGTACX_site5127]” are within error of each other in “gcPBM binding intensity (ln)” value: 7.71 ± 0.52 for the first, 7.97 ± 0.52 for the second.

First: ATGTATATATATATATGTACTAATTAGTAATTTACG [XGTACX_site6276]
Second: TAATATAATATATGCACACAAATATGTATTTATGTG [CACACA_site5210]
The “gcPBM binding intensity (ln)” value of the first is lower: 7.87 ± 0.32 for the first, 9.14 ± 0.014 for the second.

TGAAATTTTATTAATGTGCACATATATTTATTGTTC and “ATTTTTATTTTTTTTGTGCACATTTTCATTTTCTAT [GTGCAC_site9580]” are within error of each other in “gcPBM binding intensity (ln)” value: 9.77 ± 0.26 for the first, 10.4 ± 0.47 for the second.

Compared with “ATTTTTATTTTATATACACACAATAATAATATAATA [CACACA_site4015]”, AATTTATATAATTTTGTGCACAATATTCATGTATAT is higher in “gcPBM binding intensity (ln)” value: 7.83 ± 0.43 for the first, 11 ± 0.14 for the second.

“ATATATATTAATTTTGTGCACAAATGGAAATGTTTG [GTGCAC_site9971]” and TATTATTCAAAATTTGTGCACAAAATTAAAGGAACA are within error of each other in “gcPBM binding intensity (ln)” value: 11 ± 0.2 for the first, 10.8 ± 0.27 for the second.

Compared with “ATATTTTATTTAATTACACACAATATTGCAATTTGT [CACACA_site669]”, “TTTTTTTTTTTTTTTGTGCACAATTATTTCAATTTT [GTGCAC_site9884]” is higher in “gcPBM binding intensity (ln)” value: 8.35 ± 0.53 for the first, 10.9 ± 0.79 for the second.

First: TATTTTATTTGTATATTCATTTGTATAATATAAATA [TGCATGCA_negctrl_site267]
Second: TGTATATGGTTTGTGCAAAAATTTATTAATGTGTAA [TGCATGCA_negctrl_site374]
The “gcPBM binding intensity (ln)” value of the first is lower: 7.37 ± 0.55 for the first, 8.8 ± 0.35 for the second.

First: ATATTTTATATATTTGTGCACAATATTATAATATAT
Second: ATAAAATACAAAGGGACACACATATGAGTCTACAAA [CACACA_site3092]
The “gcPBM binding intensity (ln)” value of the first is higher: 11.04 ± 0.049 for the first, 7.54 ± 0.6 for the second.
